Measured values published in PubChem BioAssay (NCATS).
Inconclusive results are not listed. Active and inactive are the calls of the source. Unless noted, the call rests on the fitted dose curve; in most records, active means well fitted curve in the direction sought with a large enough effect; inconclusive means small, poorly fitted or top-dose-only effect, or another doubt; inactive means no such curve, though single readings can be large; an effect the other way counts as inactive or inconclusive.

How the values were obtained:
[1] = target: Glucocorticoid receptor (Homo sapiens) (UniProt P04150); assay: GR-GFP Redistribution (AID 450;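 active means compounds whose dose series gives a full or clear partial fitted curve of increased nuclear translocation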; further: potency means the concentration at half of the fitted maximal effect); settings: U2OS GR-GFP nuclear translocation, laser cytometry, 2 h
[2] = target: Glucocorticoid receptor (Homo sapiens) (UniProt P04150); assay: GR-EFC Redistribution (AID 451; calls by dose curve; further: potency means the concentration at half of the fitted maximal effect); settings: CHO-K1 GR-EFC translocation, beta-gal luminescence, 2 h
Method in brief: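 Translocation of GR-ED fusion to nuclear EA restores b-gal, read by luminescence after 1 h room-temperature detection. Engineered CHO-K1 biosensor cells, 1,000/well, exposed 2 h at 37 C to titrations up to 46 uM final.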

[3] = target: Mitogen-activated protein kinase 10 (Mus musculus) (UniProt Q61831); assay: JNK3 AlphaScreen Assay (AID 530; active means well fitted curve in either direction with a large enough effect, not every such curve was filed as active;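 further: kinase came from lysate of stimulated human HepG2 cells; signal reports phosphorylation of biotinylated GST-cJun 1-79 at Ser73 with 10 µM ATP; on the % scale 0 is the no-effect control and ±100 the full control effect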)
Method in brief: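 Kinase buffer: 20 mM Tris-HCl pH 7.6, 10 mM MgCl2, 1 mM DTT, 0.1 mM Na3VO4, 0.01% Tween-20; ATP 10 uM. Substrate biotin-GST-cJun(1-79), enzyme from activated HepG2 lysates. Detection by Ser73 phospho-antibody AlphaScreen.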

[4] = target: 3',5'-cyclic-AMP phosphodiesterase 4B (Homo sapiens) (UniProt Q07343); assay: qHTS Assay for Inhibitors of PDE-IV (AID 607; active means well fitted activation curve with a large enough effect in the main read-out, with a control signal flat, not every such curve was filed as active; further: % of control where 0% means no effect)
Method in brief: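 Cell-based read-out of cAMP via a modified cyclic nucleotide-gated channel and membrane potential dye (535/590 nm) in HEK293 cells expressing PDE4 endogenously. Compounds tested up to 22.9 uM final; 100 uM RO 20-1724 reference.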

[5] = target: Ubiquitin carboxyl-terminal hydrolase 1 (Homo sapiens) (UniProt O94782); assay: Inhibitors of USP1/UAF1: Pilot qHTS (AID 504865); further: nearly all actives have a fitted effect of over 35% in size; further: potency means the concentration at half of the fitted maximal effect
Method in brief: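 Kinetic fluorescence assay: 1nM USP1/UAF1, 15 min compound preincubation, then 150nM Ub-Rho; 480/540 nm.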

[6] = target: DNA dC->dU-editing enzyme APOBEC-3G (Homo sapiens) (UniProt Q9HC16); assay: qHTS for inhibitors of Vif-A3G interactions: Validation (AID 588379); further: 0% is about no effect
Method in brief: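 Yellow fluorescence (Ex 488, Em 500-530) of Vif-coexpressing HeLa A3G-eYFP cells, scanned by Acumen cytometer, reports blocked A3G degradation. Cells plated at 700/well overnight at 37 deg C before compound addition, then a further overnight compound incubation at 37 deg C.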

[7] = system: Zika virus NS2B-NS3 protease (linked construct); assay: Confirmatory screen NINDS AMC qHTS for Zika virus inhibitors (AID 1347152); further: potency means the concentration at half of the fitted maximal effect; nearly all actives have a fitted effect of over 70% in size
Method in brief: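 In this dose-response qHTS, AMC release from 10 microM Bz-Nle-KRR-AMC by 1 nM linked protease is measured over 15 minutes (about 20% conversion) at pH 8.0. Percent inhibition is fitted to a 4-parameter Hill curve.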

[8] = system: Zika virus NS2B-NS3 protease (unlinked complex); assay: Confirmatory screen GU AMC qHTS for Zika virus inhibitors (AID 1347153);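 further: enzyme at 25 nM with substrate at 10 µM below its Km of 18.3 µM; potency means the concentration at half of the fitted maximal effect; nearly all actives have a fitted effect of over 70% in size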
Method in brief: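 Compounds were preincubated 15 min at room temperature with 25 nM noncovalent NS2B-NS3 protease at pH 8.0; AMC substrate added at 10 microM and 15-min fluorescence gain (340/450 nm) converted to percent inhibition, fitted 4-parameter.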

[9] = system: Zika virus NS2B-NS3 protease; assay: Primary screen GU AMC qHTS for Zika virus inhibitors (AID 1347154); further: potency means the concentration at half of the fitted maximal effect; nearly all actives have a fitted effect of over 70% in size
Method in brief: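 Fluorogenic AMC-substrate cleavage by noncovalent NS2B-NS3 protease complex (25 nM, pH 8.0 Tris buffer with Tween 20) followed for 15 minutes at room temperature (~20% conversion). Percent inhibition from ex340/em450 signal change, fitted by 4-parameter Hill equation.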

[10] = Vero cells viability qHTS for Zika virus inhibitors (AID 1347167); further: on the % scale 0 is the no-effect control and ±100 the full control effect
Method in brief: (§1)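 Luminescent ATP readout (CellTiter Glo) after 30 min at 37 degrees C gives viability; cells in DMEM + 4% FBS were treated 24 to 48 hours with compound, following overnight attachment.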

[11] = HepG2 cells viability qHTS for Zika virus inhibitors (AID 1347168); further: on the % scale 0 is the no-effect control and ±100 the full control effect
Method in brief: as §1

[12] = Primary qHTS for small molecule stabilizers of the endoplasmic reticulum resident proteome: Secreted ER Calcium Modulated Protein (SERCaMP) assay (AID 1508630); further: on the % scale 0 is the no-effect control and ±100 the full control effect
Method in brief: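 The SH-SY5Y reporter protocol was run at 3 concentrations up to 38.3 uM (primary) or 11 concentrations (follow-up): 16 h compound, 100 nM thapsigargin for 4 h, then extracellular luciferase luminescence.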

[13] = target: Rap guanine nucleotide exchange factor 3 (Homo sapiens) (UniProt O95398); assay: Confirmatory qHTS for antagonist of cAMP-regulated guanine nucleotide exchange factor 3 (EPAC1) (AID 1645880); further: potency means the concentration at half of the fitted maximal effect; nearly all actives have a fitted effect of over 55% in size
Method in brief: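 Released BODIPY-GDP fluoresces less than Rap1-bound BODIPY-GDP; the signal is followed at 480/540 nm at 5-min intervals over 30 min, after 5 min at room temperature. Reactions contain 100 nM EPAC1, 250 nM RAP1B-BODIPY-GDP and 50 uM GDP; results are normalized to ATA and DMSO.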

[14] = target: Rap guanine nucleotide exchange factor 3 (Homo sapiens) (UniProt O95398); assay: Confirmatory qHTS for agonist of cAMP-regulated guanine nucleotide exchange factor 3 (EPAC1) (AID 1645881);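 further: EPAC1 catalysed release of BODIPY-GDP from Rap1B seen as fluorescence loss; 100% = effect of cAMP agonist control; nearly all actives have a fitted effect of over 75% in size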
[15] = target: Rap guanine nucleotide exchange factor 4 (Homo sapiens) (UniProt Q8WZA2); assay: Confirmatory qHTS for agonist of cAMP-regulated guanine nucleotide exchange factor 4 (EPAC2) (AID 1645884);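 further: nucleotide exchange releases bodipy-GDP from Rap1 and this lowers its fluorescence; on the % scale 0 is the no-effect control and ±100 the full control effect; nearly all actives have a fitted effect of over 65% in size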
[16] = target: Rap guanine nucleotide exchange factor 4 (Homo sapiens) (UniProt Q8WZA2); assay: Confirmatory qHTS for antagonist of cAMP-regulated guanine nucleotide exchange factor 4 (EPAC2) (AID 1645885); further: potency means the concentration at half of the fitted maximal effect; nearly all actives have a fitted effect of over 25% in size
[17] = AP1 Signaling Pathway (AID 357; active means well fitted curve in either direction with a large enough effect, not every such curve was filed as active); settings: ME-180 AP-1-bla reporter, EGF-induced, beta-lactamase ratio, 5 h; at 17.2 µM (top of the series)
Method in brief: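 Modulation of EGF-driven AP-1 transcription was assessed with a beta-lactamase reporter in ME-180 cells. Compound and EC50 EGF were co-incubated 5 hours at 37 °C before 2.5-hour CCF4 loading at room temperature and dual-emission reading.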

[18] = Stat Signaling Pathway (AID 446; active means well fitted curve in either direction with a large enough effect, not every such curve was filed as active); settings: ME-180 (cervical carcinoma) SIE beta-lactamase reporter, IL-6 stimulated, 5 h; at 17.2 µM (top of the series)
Method in brief: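 FRET read-out (405 nm excitation, 460/530 nm emission) of a beta-lactamase reporter under a STAT-inducible element in ME-180 cervical carcinoma cells. Cells with compound receive 40 pM IL-6 for 5 h. Values are normalised to AC90 stimulation and AC90 JAK-inhibitor controls.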

[19] = qHTS Assay for Lipid Storage Modulators (AID 1519; calls by dose curve); settings: Drosophila S3 cells, BODIPY lipid droplet/cell ratio, laser cytometry, cells loaded with oleic acid
Method in brief: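 Cells seeded at 5,000 per well were treated with compounds over a concentration series and loaded with oleic acid (400 uM, as added). Lipid droplet fluorescence (488 nm excitation, 500-530 nm channel) was read by laser-scanning cytometry and normalized to 20 uM Triacsin C.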

Furin (Homo sapiens) = Furin (Homo sapiens) (UniProt P09958); assay: Furin counterscreen qHTS for Zika virus inhibitors (AID 1347149);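 further: purified recombinant full-length human furin enzyme at 5 nM; fluorescence gain from furin cutting a BOC-RVRR-AMC peptide substrate over 15 min; top concentration of the series differs between compounds; plate controls were no-inhibitor control for no effect and no-enzyme control for full effect; nearly all actives have a fitted effect of over 70% in size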
Method in brief: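 Counterscreen measures cleavage of 2 microM BOC-RVRR-AMC, below its ~15 microM Km, by 5 nM full-length human furin at pH 7.0 after a 15-min compound preincubation. Inhibition derives from the 15-min fluorescence increase at 37C.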

[20] = Tertiary RLuc qRT-PCR qHTS assay for Zika virus inhibitors (AID 1347169); further: potency means the concentration at half of the fitted maximal effect; nearly all actives have a fitted effect of over 55% in size
Method in brief: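 Orthogonal cell-based infection assay using recombinant ZIKV-RLuc (Cambodian) in Vero cells; compound added prior to virus at MOI 1-2. Incubation lasts 48-72 hrs at 37 degrees C before live-cell Renilla substrate is added and luminescence measured.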

Glucocorticoid receptor (Homo sapiens), sequence (P04150 whole entry, looked up, the tested form may be a part): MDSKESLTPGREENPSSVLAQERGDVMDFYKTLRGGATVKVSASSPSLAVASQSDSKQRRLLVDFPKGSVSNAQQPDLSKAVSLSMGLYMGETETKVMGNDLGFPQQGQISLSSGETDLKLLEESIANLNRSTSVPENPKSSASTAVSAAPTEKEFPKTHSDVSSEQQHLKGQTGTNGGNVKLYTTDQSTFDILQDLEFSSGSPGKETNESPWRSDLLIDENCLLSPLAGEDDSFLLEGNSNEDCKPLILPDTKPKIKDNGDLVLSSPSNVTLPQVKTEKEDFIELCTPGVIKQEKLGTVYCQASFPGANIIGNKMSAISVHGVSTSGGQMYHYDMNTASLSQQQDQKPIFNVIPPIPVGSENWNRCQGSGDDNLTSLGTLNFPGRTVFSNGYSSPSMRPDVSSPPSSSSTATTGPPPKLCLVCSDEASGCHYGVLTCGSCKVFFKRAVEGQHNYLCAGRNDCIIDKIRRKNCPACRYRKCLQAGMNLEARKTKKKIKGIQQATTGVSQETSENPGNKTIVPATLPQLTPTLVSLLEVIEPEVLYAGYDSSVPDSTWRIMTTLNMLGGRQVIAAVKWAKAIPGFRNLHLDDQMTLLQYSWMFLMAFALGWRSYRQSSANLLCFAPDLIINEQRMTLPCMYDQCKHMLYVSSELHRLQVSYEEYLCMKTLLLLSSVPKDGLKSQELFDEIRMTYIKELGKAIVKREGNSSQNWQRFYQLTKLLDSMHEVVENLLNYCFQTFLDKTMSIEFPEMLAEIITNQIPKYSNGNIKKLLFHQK
3',5'-cyclic-AMP phosphodiesterase 4B (Homo sapiens), sequence (Q07343 whole entry, looked up): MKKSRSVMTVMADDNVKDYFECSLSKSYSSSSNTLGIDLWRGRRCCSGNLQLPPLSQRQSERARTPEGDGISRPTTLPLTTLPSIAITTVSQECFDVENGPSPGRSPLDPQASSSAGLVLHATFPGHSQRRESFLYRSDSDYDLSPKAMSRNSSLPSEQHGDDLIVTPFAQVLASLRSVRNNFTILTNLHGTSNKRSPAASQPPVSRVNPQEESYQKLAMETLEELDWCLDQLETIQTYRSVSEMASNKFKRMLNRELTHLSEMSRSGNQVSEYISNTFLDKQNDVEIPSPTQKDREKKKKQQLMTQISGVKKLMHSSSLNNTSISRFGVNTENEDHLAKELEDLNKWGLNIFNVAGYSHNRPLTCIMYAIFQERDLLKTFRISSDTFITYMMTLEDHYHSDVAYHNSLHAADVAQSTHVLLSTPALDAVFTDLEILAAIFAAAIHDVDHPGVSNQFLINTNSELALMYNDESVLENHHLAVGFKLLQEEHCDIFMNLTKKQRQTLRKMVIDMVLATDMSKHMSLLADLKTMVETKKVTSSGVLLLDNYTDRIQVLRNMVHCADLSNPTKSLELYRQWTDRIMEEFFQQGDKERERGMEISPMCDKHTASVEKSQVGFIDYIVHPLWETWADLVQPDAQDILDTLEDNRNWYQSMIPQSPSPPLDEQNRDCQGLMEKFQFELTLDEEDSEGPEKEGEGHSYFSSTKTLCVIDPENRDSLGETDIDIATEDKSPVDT
Rap guanine nucleotide exchange factor 3 (Homo sapiens), sequence (O95398 whole entry, looked up): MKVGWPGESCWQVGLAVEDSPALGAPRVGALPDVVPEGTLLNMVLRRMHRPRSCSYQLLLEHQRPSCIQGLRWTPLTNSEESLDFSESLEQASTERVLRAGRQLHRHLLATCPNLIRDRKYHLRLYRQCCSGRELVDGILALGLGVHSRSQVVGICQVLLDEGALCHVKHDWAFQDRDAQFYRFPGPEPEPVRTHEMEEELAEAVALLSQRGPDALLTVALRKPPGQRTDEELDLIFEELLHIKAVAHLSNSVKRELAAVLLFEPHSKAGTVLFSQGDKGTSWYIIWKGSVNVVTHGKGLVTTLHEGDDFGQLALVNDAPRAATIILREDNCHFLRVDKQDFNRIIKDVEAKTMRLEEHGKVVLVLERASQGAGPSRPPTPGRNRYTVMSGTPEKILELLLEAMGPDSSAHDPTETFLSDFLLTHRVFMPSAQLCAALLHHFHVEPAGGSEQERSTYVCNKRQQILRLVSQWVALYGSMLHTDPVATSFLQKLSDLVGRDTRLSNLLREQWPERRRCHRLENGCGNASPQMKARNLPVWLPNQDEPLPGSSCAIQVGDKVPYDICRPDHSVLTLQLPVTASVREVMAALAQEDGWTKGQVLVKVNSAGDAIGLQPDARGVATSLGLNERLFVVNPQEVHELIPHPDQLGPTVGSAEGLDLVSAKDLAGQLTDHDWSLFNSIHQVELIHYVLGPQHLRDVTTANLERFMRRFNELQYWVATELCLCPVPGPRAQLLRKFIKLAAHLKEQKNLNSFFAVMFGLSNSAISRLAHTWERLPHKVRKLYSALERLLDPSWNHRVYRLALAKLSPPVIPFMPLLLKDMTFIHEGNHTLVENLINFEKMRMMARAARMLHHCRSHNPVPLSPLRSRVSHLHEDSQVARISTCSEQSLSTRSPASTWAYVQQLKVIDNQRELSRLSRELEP
Rap guanine nucleotide exchange factor 4 (Homo sapiens), sequence (Q8WZA2 whole entry, looked up): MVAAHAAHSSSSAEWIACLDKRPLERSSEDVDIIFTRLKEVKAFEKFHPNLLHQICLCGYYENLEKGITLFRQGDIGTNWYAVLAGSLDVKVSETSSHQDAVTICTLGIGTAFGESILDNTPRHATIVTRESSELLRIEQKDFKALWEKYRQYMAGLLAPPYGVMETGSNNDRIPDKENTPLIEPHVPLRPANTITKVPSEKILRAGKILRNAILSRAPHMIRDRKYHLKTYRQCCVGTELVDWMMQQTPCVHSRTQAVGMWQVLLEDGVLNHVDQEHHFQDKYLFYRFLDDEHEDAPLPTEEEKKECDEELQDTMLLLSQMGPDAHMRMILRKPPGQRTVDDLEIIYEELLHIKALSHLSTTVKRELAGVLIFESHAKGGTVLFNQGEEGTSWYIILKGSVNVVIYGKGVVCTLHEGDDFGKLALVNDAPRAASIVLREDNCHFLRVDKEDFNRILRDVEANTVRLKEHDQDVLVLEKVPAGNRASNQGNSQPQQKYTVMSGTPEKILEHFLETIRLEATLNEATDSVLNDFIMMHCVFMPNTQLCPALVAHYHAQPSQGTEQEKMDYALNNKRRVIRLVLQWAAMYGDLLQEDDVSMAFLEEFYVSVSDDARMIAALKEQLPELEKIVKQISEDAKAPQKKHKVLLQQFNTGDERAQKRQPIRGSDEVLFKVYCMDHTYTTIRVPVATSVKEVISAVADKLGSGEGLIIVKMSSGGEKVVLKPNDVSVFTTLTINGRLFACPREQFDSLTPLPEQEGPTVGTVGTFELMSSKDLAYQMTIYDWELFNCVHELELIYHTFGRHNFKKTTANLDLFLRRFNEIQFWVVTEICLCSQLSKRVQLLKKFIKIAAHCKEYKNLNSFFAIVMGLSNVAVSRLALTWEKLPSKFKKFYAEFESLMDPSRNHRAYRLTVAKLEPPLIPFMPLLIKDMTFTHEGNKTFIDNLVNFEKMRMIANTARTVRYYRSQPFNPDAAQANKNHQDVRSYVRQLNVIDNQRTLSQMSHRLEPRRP
Ubiquitin carboxyl-terminal hydrolase 1 (Homo sapiens), sequence (O94782 whole entry, looked up): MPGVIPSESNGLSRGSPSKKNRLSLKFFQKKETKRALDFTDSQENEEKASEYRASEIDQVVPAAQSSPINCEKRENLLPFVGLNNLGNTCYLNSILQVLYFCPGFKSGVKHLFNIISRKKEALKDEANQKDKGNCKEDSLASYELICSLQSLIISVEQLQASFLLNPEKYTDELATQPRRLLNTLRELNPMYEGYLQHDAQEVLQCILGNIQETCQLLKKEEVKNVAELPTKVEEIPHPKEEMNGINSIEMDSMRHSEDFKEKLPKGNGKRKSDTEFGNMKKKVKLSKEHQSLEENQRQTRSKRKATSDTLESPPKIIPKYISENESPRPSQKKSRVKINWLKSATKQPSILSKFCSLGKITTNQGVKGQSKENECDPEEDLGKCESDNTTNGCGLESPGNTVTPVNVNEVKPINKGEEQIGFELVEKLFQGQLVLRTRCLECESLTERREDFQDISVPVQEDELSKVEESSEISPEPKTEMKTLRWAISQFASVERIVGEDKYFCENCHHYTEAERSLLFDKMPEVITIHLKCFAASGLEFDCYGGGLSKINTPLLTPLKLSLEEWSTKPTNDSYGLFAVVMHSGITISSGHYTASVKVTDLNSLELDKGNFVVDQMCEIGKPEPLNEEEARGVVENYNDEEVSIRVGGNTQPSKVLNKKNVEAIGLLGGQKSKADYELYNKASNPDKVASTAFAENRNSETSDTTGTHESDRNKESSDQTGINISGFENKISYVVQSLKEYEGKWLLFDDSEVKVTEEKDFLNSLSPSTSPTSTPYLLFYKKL
DNA dC->dU-editing enzyme APOBEC-3G (Homo sapiens), sequence (Q9HC16 whole entry, looked up): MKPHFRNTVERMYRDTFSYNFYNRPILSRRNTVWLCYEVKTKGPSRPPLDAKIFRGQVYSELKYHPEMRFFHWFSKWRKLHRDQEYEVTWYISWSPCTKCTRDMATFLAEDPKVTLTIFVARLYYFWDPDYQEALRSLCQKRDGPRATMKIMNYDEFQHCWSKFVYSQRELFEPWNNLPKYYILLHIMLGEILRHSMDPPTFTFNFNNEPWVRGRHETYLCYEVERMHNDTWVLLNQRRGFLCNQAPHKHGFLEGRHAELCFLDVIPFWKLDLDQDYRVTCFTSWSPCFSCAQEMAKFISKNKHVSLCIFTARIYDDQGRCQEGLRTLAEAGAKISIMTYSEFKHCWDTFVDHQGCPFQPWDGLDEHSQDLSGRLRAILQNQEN

CC1(COc2ccc(C[C@H]3SC(=O)NC3=O)cc2)CCCCC1
inactive: Potency [1] > 46 µM | Potency [2] > 46 µM | Potency [3] | Potency [4] | Potency [6] | Potency [10] | Potency [11] | Potency [12] | outcome [14] | outcome [15]
active: Potency [5] 79.4 µM | Potency [7] 19.2 µM | Potency [8] 21.5 µM | Potency [9] 11.9 µM | Potency [13] 55.9 µM | Potency [16] 49.4 µM

CC[C@@H]1O[C@]2(C=C[C@@H]1C)C[C@H]1C[C@H](CC=C(C)[C@@H](O[C@@H]3C[C@H](OC)[C@H](O[C@@H]4C[C@H](OC)[C@H](O)[C@H](C)O4)[C@H](C)O3)[C@@H](C)C=CC=C3CO[C@@H]4[C@@H](O)C(C)=C[C@@H](C(=O)O1)[C@]34O)O2
-4.3%: max response ([19]; measured here: cell count channel max response)
-18.8%: max response ([19]; measured here: lipid channel max response)
active: Potency [20] 9.97 µM
inactive: activity change, negative = inhibition [17] 6.2% | activity, negative = inhibition [18] -5.99% | Potency [1] > 20.6 µM | Potency [2] > 20.6 µM | Potency [3] | Potency [4] | activity change, negative = inhibition ([19]; at 25.7 µM (top of the series)) -16.6% | Potency [5] | Potency (Furin (Homo sapiens)) | Potency [10] | Potency [11]
